The target of experiment [1] is Metallo-beta-lactamase type 2 (Klebsiella pneumoniae) (UniProt C7C422). Put plainly: qHTS to identify inhibitors of the New Delhi Metallo-beta-lactamase (NDM): assay validation screen against the NCATS LOPAC Collection (AID 1794843).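 Note: nitrocefin turnover by NDM-1 measured as 485 nm absorbance at plateau.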 Put shortly: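 NDM-1 at 2 nM final in 50 mM HEPES pH 7.0 with 1 uM ZnSO4 and 0.01% Tween20 was preincubated with library compounds in DMSO. Nitrocefin (50 uM stock) was then added, and absorbance at 485 nm was read at the kinetic plateau.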
In general terms: In qHTS, concentration-response curves come from the screen itself.

Experiment [2] concerns the target Glutathione peroxidase 1 (Homo sapiens) (UniProt P07203). Put plainly: Primary qHTS Assay for Inhibitors of Recombinant Selenoprotein Glutathione Peroxidase 1 (GPX1) (AID 1845191). Note: nearly all actives have a fitted effect of over 65% in size. In short, it runs like this:
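Recombinant GPX1 (10 nM final) was preincubated with compound for 30 min at room temperature, then reacted with 1 mM GSH, 0.5 mM CHP, 0.5 mM NADPH and 100 nM glutathione reductase; NADPH fluorescence (340/450 nm) was read at 0 and 15 min.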

Experiment [3] deals with Phospholipid hydroperoxide glutathione peroxidase GPX4 (Homo sapiens) (UniProt P36969). Put plainly: Primary qHTS Assay for Inhibitors of Recombinant Selenoprotein Glutathione Peroxidase 4 (GPX4) (AID 1845192). Note: nearly all actives have a fitted effect of over 65% in size. Put shortly:
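GR-coupled readout: 100 nM GR, 1 mM GSH, 0.5 mM NADPH; NADPH fluorescence (ex 340/em 450 nm) read at t=0 and after 15 min RT. GPX4 200 nM, preincubated 30 min with compound; substrate 0.5 mM CHP.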

Experiment [4] can be described thus: Quantitative High-Throughput drug screen in 47 multiple myeloma cell lines against the NCATS MIPE library collection: FR4_PLB cell viability assay (AID 1918924; note: nearly all actives have a fitted effect of over 35% in size; note: potency is the fitted concentration of half-maximal effect). Put shortly: (§1)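 Viability readout: CellTiter-Glo luminescence following 5 min room-temperature incubation with reagent. Prior exposure: 48 h, 37C, humidified 5% CO2, 500 cells per well.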
Experiment [5] can be described thus: Quantitative High-Throughput drug screen in 47 multiple myeloma cell lines against the NCATS MIPE library collection: AMO1_DSMZ cell viability assay (AID 1918927; note: nearly all actives have a fitted effect of over 30% in size; note: potency is the fitted concentration of half-maximal effect). In short, it runs like this: (§2)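 Relative luminescence from CellTiter-Glo served as the viability signal, referenced to DMSO-treated (100%) and cell-free medium (0%) controls. Treatment lasted 48 hours at 37C with 500 cells per well.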

Experiment [6] is described as follows: Quantitative High-Throughput drug screen in 47 multiple myeloma cell lines against the NCATS MIPE library collection: ARP1_JJKsccF8 cell viability assay (AID 1918928; note: nearly all actives have a fitted effect of over 40% in size; note: potency is the fitted concentration of half-maximal effect). In short, it runs like this:
(§3)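 Myeloma cells, 500 per well, were exposed to MIPE 4.0 drugs by pin transfer for 48 h at 37 °C, 5% CO2. Viability was read as ATP luminescence with CellTiter-Glo, normalised to DMSO-only (100%) and medium-only (0%) wells.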

The nature of experiment [7]: Quantitative High-Throughput drug screen in 47 multiple myeloma cell lines against the NCATS MIPE library collection: ARD_JJKsccE7 cell viability assay (AID 1918929; note: potency is the fitted concentration of half-maximal effect). In short, it runs like this:
as §2

Experiment [8] is described as follows: Quantitative High-Throughput drug screen in 47 multiple myeloma cell lines against the NCATS MIPE library collection: Karpas620_DSMZ cell viability assay (AID 1918959). Note: nearly all actives have a fitted effect of over 30% in size. Note: potency is the fitted concentration of half-maximal effect. In short, it runs like this:
as §1

The nature of experiment [9]: Quantitative High-Throughput drug screen in 47 multiple myeloma cell lines against the NCATS MIPE library collection: Delta47_JCRB cell viability assay (AID 1918925; note: nearly all actives have a fitted effect of over 45% in size; note: potency is the fitted concentration of half-maximal effect). In short, it runs like this: as §2
Experiment [10] in a line: Quantitative High-Throughput drug screen in 47 multiple myeloma cell lines against the NCATS MIPE library collection: EJM_DSMZ cell viability assay (AID 1918926; note: nearly all actives have a fitted effect of over 30% in size; note: potency is the fitted concentration of half-maximal effect). In short, it runs like this: as §2
Experiment [11] can be described thus: Quantitative High-Throughput drug screen in 47 multiple myeloma cell lines against the NCATS MIPE library collection: Karpas417_ECACC cell viability assay (AID 1918961). Note: potency is the fitted concentration of half-maximal effect. Particulars: Karpas417 myeloma viability, CellTiter-Glo ATP luminescence, 48 h; viability (% of DMSO): at 45.8 µM (top of the series). Put shortly:
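Approved and investigational drugs from MIPE 4.0 were added by pin tool to 500 cells per well. After 48 hours at 37C, ATP-based CellTiter-Glo luminescence indicated remaining viability.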
In general terms: Cellular ATP, detected with luciferase, serves as a proxy for viable cell number.

Experiment [12] can be described thus: Quantitative High-Throughput drug screen in 47 multiple myeloma cell lines against the NCATS MIPE library collection: JIM3_ECACC cell viability assay (AID 1918963; note: nearly all actives have a fitted effect of over 35% in size; note: potency is the fitted concentration of half-maximal effect). In short, it runs like this:
as §1

Experiment [13] in a line: Quantitative High-Throughput drug screen in 47 multiple myeloma cell lines against the NCATS MIPE library collection: JIM1_ECACC cell viability assay (AID 1918964; note: potency is the fitted concentration of half-maximal effect). Put shortly:
as §2

A short description of experiment [14]: HepG2 viability counterscreen (readout 1: protease activity) against the NCATS DSHEA and TCM libraries (AID 1794841).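 Note: cells exposed to compounds for about 24 h before the protease read.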 Put shortly:
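Cytotoxicity was assessed in HepG2 cells plated at 1,000 cells/well and exposed for about 24 hours to a concentration series. Protease activity and ATP content were measured sequentially in each well.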
Background: A counterscreen serves to expose hits that act by an unwanted route or on another target.

The nature of experiment [15]: Quantitative High-Throughput drug screen in 47 multiple myeloma cell lines against the NCATS MIPE library collection: KHM11_PLB cell viability assay (AID 1918962). Note: potency is the fitted concentration of half-maximal effect; nearly all actives have a fitted effect of over 35% in size. In short, it runs like this: as §1
Experiment [16] addresses Luciferin 4-monooxygenase (Photinus pyralis) (UniProt P08659). Put plainly: Primary firefly luciferase (FLuc) qHTS assay for identification of artifact compounds. (AID 1845220). Note: nearly all actives have a fitted effect of over 60% in size. Put shortly: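 qHTS, 15 min compound preincubation with substrate (10 uM luciferin, 10 uM ATP) at RT, then 10 nM FLuc; 5 min; luminescence; % inhibition vs no-enzyme/DMSO controls, 4-parameter Hill fit.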

A short description of experiment [17]: Primary fluorescence-based thiol-reactive (MSTI) qHTS assay for identification of artifact compounds. (AID 1845221).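 Note: thiol-reactive compounds lower the probe fluorescence signal; nearly all actives have a fitted effect of over 65% in size.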 In short, it runs like this: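 Probe: MSTI 4 uM, PBS pH 7.4, 2% DMSO. Incubation 1 h, RT, light-protected. Readout fluorescence 525/598 nm.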
Experiment [18] concerns Nanoluciferase (engineered Oplophorus gracilirostris luciferase). Description: Primary Nanoluciferase (NLuc) qHTS assay for identification of artifact compounds. (AID 1845222). Put shortly:
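Luminescence read-out of secreted NLuc in S16 cell conditioned medium (1:55); compounds tested with 15 min RT preincubation, then Nano-Glo substrate 1:100, 5 min. % inhibition vs no-enzyme and DMSO controls, 4-parameter Hill fit.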

Experiment [19] in a line: Primary redox qHTS assay for identification of artifact compounds. (AID 1845223). In short, it runs like this: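 Amplex Red (25 uM) and HRP (250 mU/mL) in HBSS, with compounds for 15 min, then 250 uM DTT for 30 min, room temperature, dark. Fluorescence 525/598 nm read; normalized to DMSO and 10 uM DA3003; Hill fit.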
The nature of experiment [20]: Quantitative High-Throughput drug screen in 47 multiple myeloma cell lines against the NCATS MIPE library collection: KMM1_JCRB cell viability assay (AID 1918960). Note: nearly all actives have a fitted effect of over 30% in size. Put shortly: as §3

Structures are written as SMILES. Results filed as inconclusive are left out. Calls of active or inactive are those of the source. Calls come from the whole dose curve; as a rule, active = well fitted curve in the direction sought with a large enough effect; inconclusive = small, poorly fitted or top-dose-only effect, or another doubt; inactive = no such curve, though single readings can be large; an effect the other way counts as inactive or inconclusive.

Metallo-beta-lactamase type 2 (Klebsiella pneumoniae), sequence (C7C422 whole entry, looked up): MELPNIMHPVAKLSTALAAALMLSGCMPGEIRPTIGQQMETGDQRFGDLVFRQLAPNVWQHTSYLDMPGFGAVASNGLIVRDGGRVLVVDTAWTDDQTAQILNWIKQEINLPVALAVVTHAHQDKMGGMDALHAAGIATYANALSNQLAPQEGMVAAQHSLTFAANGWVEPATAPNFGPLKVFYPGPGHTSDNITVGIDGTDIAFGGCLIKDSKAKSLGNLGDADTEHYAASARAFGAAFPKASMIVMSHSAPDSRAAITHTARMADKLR
Phospholipid hydroperoxide glutathione peroxidase GPX4 (Homo sapiens), sequence (P36969 whole entry, looked up): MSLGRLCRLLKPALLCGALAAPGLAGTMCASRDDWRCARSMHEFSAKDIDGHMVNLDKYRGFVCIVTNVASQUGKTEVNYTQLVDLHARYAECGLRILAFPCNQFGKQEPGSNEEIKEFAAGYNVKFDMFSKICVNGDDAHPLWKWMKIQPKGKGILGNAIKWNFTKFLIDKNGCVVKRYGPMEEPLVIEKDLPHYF
Glutathione peroxidase 1 (Homo sapiens), sequence (P07203 whole entry, looked up): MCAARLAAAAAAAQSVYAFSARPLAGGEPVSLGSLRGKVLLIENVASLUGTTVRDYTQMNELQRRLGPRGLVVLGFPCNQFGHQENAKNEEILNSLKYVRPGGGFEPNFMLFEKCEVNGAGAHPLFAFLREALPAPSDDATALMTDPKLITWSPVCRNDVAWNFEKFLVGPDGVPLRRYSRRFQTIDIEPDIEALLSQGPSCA

For the molecule `CNC[C@H](O)c1ccc(O)c(O)c1`, in experiment [1], the molecule was classed as inactive. Moreover, the Potency entry in [2], in experiment [3], in experiment [5], in experiment [7] and in [8] was “inactive” in each case. For the same molecule, the values for the Potency in experiment [4] and in experiment [6] were 9590 nM (active) and 15200 nM (active), respectively.

Take `CCN(CC)CCOc1ccc(Nc2ncc3cc(-c4c(Cl)cccc4Cl)c(=O)n(C)c3n2)cc1`: the outcome in [1] was inactive. Besides, the Potency entry in [2] and in experiment [3] was “inactive” throughout. Besides, the Potency in experiment [4] was 935 nM (active); in experiment [9], 1320 nM (active); in experiment [10], 2090 nM (active); in experiment [5], 166 nM (active); in experiment [6], 2640 nM (active); in experiment [7] it was 166 nM (active). The Potency is 2090 nM (active) in [8], 105 nM (active) in [11], 118 nM (active) in experiment [12] and 83.3 nM (active) in [13].

In the case of `Cc1cc(O)c2c(c1)C(=O)c1cc(O)cc(O)c1C2=O`, the result in [14] and in experiment [1] was inactive. The Potency result in [2], in experiment [3], in experiment [9], in experiment [5], in experiment [7] and in [8] was “inactive” each time. Also, the Potency entry in experiment [11], in experiment [12] and in experiment [13] was “inactive” each time. Also, the Potency in [4] was 418 nM (active).

With `O=C(O)c1cccnc1Nc1cccc(C(F)(F)F)c1`, in [1], the molecule was classed as inactive. Also, the Potency result in [2], in experiment [3], in experiment [4], in experiment [9], in [10] and in experiment [5] was “inactive” in each case. For the same molecule, the Potency result in [6], in experiment [7], in experiment [8] and in [12] was “inactive” throughout.

On to `O=C1c2ccccc2-c2n[nH]c3cccc1c23`, for which the molecule was classed as inactive in experiment [1]. Also, the Potency entry in experiment [2], in [3], in [4], in [8] and in [12] was “inactive” throughout. The figures for the Potency in [10], in [5] and in experiment [7] were 1.7 nM (active), 20900 nM (active) and 1180 nM (active), respectively.

As to `Cc1cccc(-c2[nH]ncc2-c2ccc3ncccc3n2)n1`, the molecule was called inactive in experiment [1]. For the same molecule, the Potency result in experiment [2], in experiment [3], in [10], in experiment [5], in [6] and in experiment [7] was “inactive” each time. Moreover, the Potency entry in experiment [8] was “inactive”. Further, the Potency in [4] is 118 nM (active).

Consider `NC(=NCc1ccccc1)NC(=O)c1nc(Cl)c(N)nc1N`, for which the result in experiment [1] was inactive. The Potency entry in experiment [2], in experiment [4], in experiment [10] and in experiment [6] was “inactive” each time. In addition, the figures for the Potency in experiment [9] and in [15] were 6620 nM (active) and 10500 nM (active), respectively.

With `CN(C)C(=O)[C@H](O)[C@H](Cc1ccccc1)NC(=O)c1cc2cc(Cl)ccc2[nH]1`, the result in experiment [1], in experiment [18] and in [19] was inactive. The Potency result in experiment [3], in experiment [16] and in experiment [17] was “inactive” each time. Further, the Potency in [9] was 4180 nM (active); in experiment [5], 6620 nM (active); in experiment [6], 16600 nM (active); in experiment [7], 16600 nM (active).

Consider `C[C@@H](c1ncncc1F)[C@](O)(Cn1cncn1)c1ccc(F)cc1F`, for which the call in [1] was inactive. For the same molecule, the Potency entry in [4], in experiment [9], in [10], in [5], in [6] and in experiment [7] was “inactive” each time. Besides, the Potency entry in [8], in experiment [20], in experiment [12] and in experiment [13] was “inactive” in each case.

Values taken from PubChem BioAssay (NCATS).
